Laboratory results: PubChem BioAssay (NCATS)
Inconclusive results are not listed. Calls of active or inactive are those of the source. Calls follow the shape of the dose curve; as a rule, active = well fitted inhibition curve with a large enough effect; inconclusive = small, poorly fitted or top-dose-only effect; inactive = no such curve, though single readings can be large or run the other way.

The compounds below were run against Cytochrome P450 2D6 (Homo sapiens) (UniProt P10635) (assay: qHTS for inhibitors of CYP2D6 against the NCATS DSHEA and TCM libraries (AID 1919972)). Conditions: CYP2D6 enzymatic inhibition, luminescence qHTS; series mostly up to 34.1 µM; activity change, negative = inhibition: at the top concentration.
Chain of Cytochrome P450 2D6 (Homo sapiens) (P10635 whole entry, looked up): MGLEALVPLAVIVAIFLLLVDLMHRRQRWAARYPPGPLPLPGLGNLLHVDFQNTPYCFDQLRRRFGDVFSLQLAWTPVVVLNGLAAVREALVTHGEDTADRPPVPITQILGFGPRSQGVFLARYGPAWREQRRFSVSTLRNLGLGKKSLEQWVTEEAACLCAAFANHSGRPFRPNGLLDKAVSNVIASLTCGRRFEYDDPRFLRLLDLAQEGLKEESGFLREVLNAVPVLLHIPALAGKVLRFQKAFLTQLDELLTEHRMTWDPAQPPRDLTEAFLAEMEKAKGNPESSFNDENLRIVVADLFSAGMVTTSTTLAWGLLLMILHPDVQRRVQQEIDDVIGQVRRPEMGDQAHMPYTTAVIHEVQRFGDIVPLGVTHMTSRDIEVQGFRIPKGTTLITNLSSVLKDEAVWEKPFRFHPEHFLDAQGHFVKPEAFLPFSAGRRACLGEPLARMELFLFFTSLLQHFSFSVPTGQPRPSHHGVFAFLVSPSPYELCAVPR
Summary of the method: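 qHTS, concentration–response format with most substances from 19.5 nM. CYP2D6 + pro-luciferin substrate, 15 min with compound, then 1x NADPH regen, 30–45 min RT dark. Glo detection 30 min, luminescence. Quinidine control.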
% is scaled to controls: 0 for no effect and ±100 for the full control effect.

| SMILES | activity change, negative = inhibition |
| --- | --- |
| O=C(/C=C/c1ccc(O)c(O)c1)O[C@@H]1CC(C(=O)O)=C[C@@H](O)[C@H]1O | -0.273% (inactive) |
| CC(C)=CCCC(C)(OC1OC(COC2OC(CO)C(O)C2O)C(O)C(O)C1O)C1CCC2(C)C1C(O)CC1C3(C)CCC(OC4OC(CO)C(O)C(O)C4OC4OC(CO)C(O)C(O)C4O)C(C)(C)C3CCC12C (configuration not stated) | -3.79% (inactive) |
| CC[C@H](CC[C@@H](C)[C@H]1CCC2C3CCC4C[C@@H](O)CC[C@]4(C)C3CC[C@@]21C)C(C)C (some centres not stated) | -3.47% (inactive) |
| O=C(O)CC(O)(C(=O)O)C(O)C(=O)O (configuration not stated) | -0.649% (inactive) |
| CCCCCC(=O)CC | 2.54% [at 104 µM] (inactive) |
| C=C1CC[C@H](O)C/C1=C\C=C1/CCC[C@]2(C)[C@@H]([C@H](C)CC[C@H](C)C(C)C)CC[C@@H]12 | -29.4% (inactive) |
| CC1(C)C2CCC1(C)C(O)C2 (configuration not stated) | 4.14% (inactive) |
| O[C@@H]1[C@@H](O)[C@H](OC/C=C/c2ccccc2)O[C@H](CO[C@@H]2OC[C@H](O)[C@H](O)[C@H]2O)[C@H]1O | 3.14% (inactive) |
| CC(=O)O[C@H]1[C@H](O[C@H]2CC[C@]34C[C@]35CC[C@]3(C)[C@@H]([C@@]6(C)CC[C@@H](C(C)(C)O)O6)[C@@H](O)C[C@@]3(C)[C@@H]5C[C@H](O[C@@H]3O[C@H](CO)[C@@H](O)[C@H](O)[C@H]3O)[C@H]4C2(C)C)OC[C@@H](O)[C@@H]1O | -3.2% (inactive) |
| OCC1=C[C@@H](O)[C@@H]2C=CO[C@@H](OC3O[C@H](CO)[C@@H](O)[C@H](O)[C@H]3O)[C@H]12 (some centres not stated) | 1.13% (inactive) |
| CCCCCCCCCC=O | -1.22% [at 58.3 µM] (inactive) |
| CC(=O)OC1CC2CCC1(C)C2(C)C (configuration not stated) | 3.64% (inactive) |
